High-throughput results (PubChem BioAssay)
Hits are enriched below; roughly 21% of the tested compounds scored in any of these assays.
Pf growth 48h = P. falciparum growth inhibition at 48 hours (one generation) | P. falciparum luciferase growth in erythrocytes, 48 h | Potency, µM (highest dose often 28.7 µM), hits mostly inhibitors | 5.9% of 310,000 active
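Erythrocytes infected with P. falciparum carrying an integrated firefly luciferase reporter (2% hematocrit, 0.1% parasitemia final) were exposed to compounds in RPMI 1640 with 0.5% Albumax at 37 C, 5% CO2. Growth inhibition was scored as reduced luminescence.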
Shiga inhibitor = blocks Shiga toxin action in Vero cells. inhibition, % at 38.7 µM. AID 2315. Vero cells, Shiga toxin protein synthesis inhibition reporter. 9.2% of 290,000 active; in the data active = inhibition mostly above about 28%, no sharp cut-off; inactive = mostly below about 43%
Pf growth 96h = inhibits malaria parasite growth, 96 h. AID 504834. P. falciparum luciferase reporter growth, 96 h. 6.9% of 320,000 active. Potency, µM (top dose mostly 28.7 µM), most hits filed as inhibitors
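Infected RBCs, 2% Hct / 0.05% parasitemia final; luciferase-reporter P. falciparum; cpd 96 h, 37 C, 5% CO2; luciferase detection reagent; luminescence.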
NS1 inh = inhibitors of influenza NS1 protein function | Potency, µM (top dose mostly 46.1 µM) | 0.4% of 270,000 active; calls by dose curve; also: actives are rising curves; nearly all actives have a fitted effect of over 50% in size
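Read-out: OD600 growth recovery of NS1-expressing budding yeast. Cells grown overnight at 30C in -URA glucose medium, washed, resuspended and diluted 1:100 in 2% galactose assay medium, pH 6.0. Same strain lacking NS1 served as positive control.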
SARS PLpro yeast = SARS-CoV PLP inhibition in yeast | Potency, µM (series often up to 32.9 µM), usual class: activators | S. cerevisiae expressing SARS-CoV PLpro, growth rescue | 0.19% of 330,000 active; calls by dose curve; also: nearly all actives have a fitted effect of over 55% in size
Cycloheximide cs = counter-screen hit for Shiga toxin inhibitors, cycloheximide; cell reporter, cycloheximide protein synthesis inhibition counterscreen; max response, %; 12% of 300,000 active; AID 2314; in the data active = max response mostly above about 13%, no sharp cut-off; inactive = mostly below about 14%; also: read at 38.3 µM for the half of the compounds with a filed dose
Hits are given with their value; . = inactive; ? = inconclusive; / = not tested or not shown; [ ] = dose if it differs, or a comment. Unless noted, calls follow the shape of the dose curve; as a rule, active = well fitted inhibition curve with a large enough effect; inconclusive = small, poorly fitted or top-dose-only effect, or another doubt; inactive = no such curve, though single readings can be large or run the other way.

SMILES	Pf growth 48h	Shiga inhibitor	Pf growth 96h	NS1 inh	SARS PLpro yeast	Cycloheximide cs
C/C(CC(=O)Nc1ccccc1C)=N\NC(=O)Cc1csc(N)n1	.	62	.	.	.	41
CCC(=O)Nc1ccc(S(=O)(=O)N2CCOCC2)cc1	/	.	.	.	.	.
O=c1[nH]c2cc3c(cc2cc1CN(Cc1nnnn1CC1CCCO1)C1CCCCC1)OCO3 (stereo not given)	?	.	.	.	.	.
CCCC1CC(=O)OC1(C)C(=O)CSc1n[nH]c(-c2ccccc2)n1 (stereo not given)	.	65.6	.	.	/	.
CCN(C(=O)c1cc2c(=O)n3ccccc3nc2n1C)C1CCCCC1	.	61.0	.	.	.	37.1
COc1ccc(C)cc1N(C(=O)c1snc(C(N)=O)c1N)C(C(=O)NC1CCCC1)c1ccc(F)cc1 (stereo not given)	9.3µM	.	.	?	.	.
Cc1ccc(O)c(-c2cc(-c3cccc(Br)c3)n[nH]2)c1	.	97.6	.	.	.	45.1
NC(=O)CSc1nnc(COc2cccc3ccccc23)o1	.	.	12µM	.	.	.
CCCCC1CCC(C(=O)Nc2ccc(N3CCOCC3)cc2N2CCOCC2)CC1 (stereo not given)	?	/	?	/	.	/
Cc1ccc(C(=O)NCCN2CCNC2=O)cc1	.	58.3	.	.	.	27.8
O=C(c1cc(-c2ccccc2)n[nH]1)N1CCN(S(=O)(=O)c2ccccc2)CC1	3.7µM	.	?	.	.	.
CC(C)Nc1nnc(SCC(=O)Nc2ccc(F)cc2)s1	?	.	.	.	.	.
CC(C)(C)n1cc(C(=O)c2ccccc2OCCCF)cn1	.	.	.	.	.	.
Cc1cnc(C(=O)OCC(=O)c2ccc(Br)s2)cn1	?	/	.	/	.	/
O=C(NN=C1CCCC1)c1cccc(O)c1	.	75.8	.	.	.	46.7
CCc1ccc(OCC(=O)Nc2cc(S(=O)(=O)CC)ccc2O)cc1	.	.	?	.	.	.
CCn1c(SCC(=O)NCCCN2CCCC2=O)nnc1-c1cccc(C)c1	.	/	.	/	.	/
CCOc1ccc(-n2c(SC)nc3c(c2=O)SCC3)cc1	.	.	?	.	.	.
Cc1ccc(OCC(=O)N2CCC(N3CCCCCC3)CC2)cc1	?	.	/	.	.	.
O=C(NCCc1ccc(O)cc1)c1ccc(Cl)cc1	.	70	.	.	.	56
COc1ccc(CCNC(=O)c2sc3ccccc3c2Cl)cc1OC	.	.	.	.	.	.
C=CCSc1nnc(CNC(=O)c2ccc(Cl)cc2)n1CC	.	.	.[5.75 µM]	.	.	.
CC12CCC3C(CC=C4CC(O)CCC43C)C1C/C(=C\c1cccc(F)c1)C2=O (stereo not given)	?	.	12µM	.	.	.
CCNc1ccc(C(=O)O)cc1N	.	60.9	.	.	.	32.1
O=C(/C=C/c1ccccc1[N+](=O)[O-])NCc1ccncc1	.	.	?	.	.	.
SMILES	Pf growth 48h	Shiga inhibitor	Pf growth 96h	NS1 inh	SARS PLpro yeast	Cycloheximide cs
CN(C)S(=O)(=O)c1ccc(Cl)c(NC(=O)COC(=O)CCC2CCCCC2)c1	/	/	/	/	.	/
CCOc1ccc(-c2nc(N)ncc2-c2ccccc2)c(O)c1	?	.	?	.	.	.
CN(C)S(=O)(=O)c1ccc(N2CCCC2)c(C(=O)NC2CCC(O)CC2)c1 (stereo not given)	.	/	.	/	.	/
COc1cc(C2CC(=O)Oc3c(C(CCN4CCN(c5ccccc5)CC4)c4ccc(N(C)C)cc4)c(OC)cc(OC)c32)cc(OC)c1OC (stereo not given)	4.1µM	.	4.1µM	.	.	.
O=C(Nc1ccccc1C(=O)NCCc1ccc(O)cc1)c1ccco1	.	.	.	.	.	.
COc1ccc(-c2cnnc(N/N=C/c3ccc(C)o3)n2)cc1	?	.	4.1µM	.	.	.
O=C(N/N=C/c1ccc(Br)s1)c1ccncc1	?	.	?	/	.	.
COc1ccc(CCn2c(=O)[nH]c3cc(C(=O)NCCc4ccccc4)ccc3c2=O)cc1OC	.	25.3	.	.	.	25.1
O=C(N/N=C/c1ccc2c(c1)OCO2)c1ccc(Br)o1	.	138.9	.	.	.	81.4
S=C(NCc1cccs1)Nc1cccc2ccccc12	.	.	.	.	.	.
Cc1cc(Nc2ccccc2)nn1C(=O)c1ccc([N+](=O)[O-])cc1	.	.	9.3µM	.	.	.
